RecA splice inh: Mtb RecA intein splicing inhibitors, primary screen, biochemical, fluorescence, HTS; Protein RecA (Mycobacterium tuberculosis (strain ATCC 25618 / H37Rv)), P9WHJ3; cell-free RecA intein splicing; inhibition, % (test concentration not listed); 0.75% of 290,000 active; AID 2221, 2009; in the data active = inhibition above about 30%
Target sequence (P9WHJ3 whole entry, looked up, canonical isoform): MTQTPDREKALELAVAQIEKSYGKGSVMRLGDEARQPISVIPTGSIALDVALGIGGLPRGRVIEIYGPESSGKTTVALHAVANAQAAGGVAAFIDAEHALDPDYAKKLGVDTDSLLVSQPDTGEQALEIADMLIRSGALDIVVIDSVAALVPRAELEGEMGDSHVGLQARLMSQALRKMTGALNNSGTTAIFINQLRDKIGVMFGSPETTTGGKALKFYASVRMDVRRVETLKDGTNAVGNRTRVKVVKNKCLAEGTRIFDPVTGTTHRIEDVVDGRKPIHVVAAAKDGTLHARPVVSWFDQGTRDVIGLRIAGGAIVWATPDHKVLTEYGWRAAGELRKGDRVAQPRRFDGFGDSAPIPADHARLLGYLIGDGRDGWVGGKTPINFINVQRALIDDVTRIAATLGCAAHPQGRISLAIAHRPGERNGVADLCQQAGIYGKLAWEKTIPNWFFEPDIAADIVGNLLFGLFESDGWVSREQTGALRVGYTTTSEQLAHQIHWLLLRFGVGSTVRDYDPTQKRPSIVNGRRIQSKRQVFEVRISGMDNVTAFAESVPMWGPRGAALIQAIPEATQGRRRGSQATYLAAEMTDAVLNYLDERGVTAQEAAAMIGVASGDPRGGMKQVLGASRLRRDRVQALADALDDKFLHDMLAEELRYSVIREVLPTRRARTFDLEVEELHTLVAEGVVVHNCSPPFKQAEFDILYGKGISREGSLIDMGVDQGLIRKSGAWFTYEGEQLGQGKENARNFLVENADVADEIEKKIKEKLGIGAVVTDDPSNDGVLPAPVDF
FBA Mtb inh: Mtb FBA enzyme inhibitors, primary screen, biochemical, fluorescence, strain H37Rv | Fructose-bisphosphate aldolase (Mycobacterium tuberculosis (strain ATCC 25618 / H37Rv)), … | AID 588726, 2011 | purified M. tuberculosis FBA, fluorescence read-out | inhibition, % at 1 µM | 2.3% of 360,000 active; in the data active = inhibition above about 27%
BJeLR viability: MLPCN primary cell-based screen for lethality selective to Ras in HRASV12 cells; BJeLR (HRASV12) viability, CellTiter-Glo ATP luminescence, 48 h; inhibition, % (test concentration not listed); 0.17% of 300,000 active; AID 1554, 2009; in the data active = inhibition above about 50%
GDH-TPI counter: GDH-TPI coupling enzyme inhibitors, primary screen, artefact control for M. tuberculosis FBA inhibitor project, biochemical, absorbance, full deck | inhibition, % at 4.8 µM | 1.2% of 360,000 active | GDH-TPI coupled enzyme counterscreen, NADH absorbance; in the data active = inhibition above about 30%
PrPC surface inh: inhibitors of human cell surface prion protein PrPC, primary screen, cell-based, TR-FRET | inhibition, % at 13.8 µM | 0.43% of 370,000 active | TR-FRET read-out; in the data active = inhibition above about 24%
GFP chromo cs: counter-screen: blocks GFP chromophore formation, dose response, counter-screen, biochemical, fluorescence, homogeneous | shares compounds with RecA splice inh | cell-free GFP chromophore formation | EC50, µM | 83% of 2,100 active; call rule not given here
Numbers stand for hits. A selection: hits, their analogues and other compounds. The true share with any hit is near 4.2%.

How did CCOC(=O)Cc1nc(N2CCN(Cc3cccc4c3OCO4)CC2)c2c(C)c(C(=O)OCC)sc2n1 do in these assays?
PrPC surface inh: inactive

Results for Cc1ccccc1Nc1cc2ccccc2c(=O)[nH]1 ?
RecA splice inh: 71.5; FBA Mtb inh: inactive; BJeLR viability: inactive; GDH-TPI counter: inactive; GFP chromo cs: inconclusive

How did O=C(O)c1ccc(N/N=C/c2ccc(-c3cc(Cl)ccc3Cl)o2)cc1 do in these assays?
RecA splice inh: inactive; FBA Mtb inh: inactive; BJeLR viability: inactive; GDH-TPI counter: inactive; PrPC surface inh: inactive

What do the screens show for `CC1=C(C)/C(=N\OC(=O)/C=C/c2ccccc2)C=CC1=O`?
RecA splice inh: 37.6; FBA Mtb inh: inactive; BJeLR viability: inactive; GDH-TPI counter: inactive; PrPC surface inh: inactive; GFP chromo cs: inactive

Results for Cc1ccc(-c2ccc(C3C(C#N)=C(N)Oc4n[nH]c(C)c43)o2)cc1 (stereo not given) ?
RecA splice inh: 67; FBA Mtb inh: inactive; BJeLR viability: inactive; GDH-TPI counter: inactive; PrPC surface inh: inactive; GFP chromo cs: 36

How did CN(C)S(=O)(=O)c1ccc(SCC(=O)Nc2ccc3c(c2)OCCO3)nc1 do in these assays?
FBA Mtb inh: inactive; GDH-TPI counter: inactive; PrPC surface inh: inactive

Results for CC1=NN(c2ccc(C)cc2C)C(=O)C1C(c1ccccc1)C1C(=O)N(c2ccc(C)cc2C)N=C1C (stereo not given) ?
RecA splice inh: 89.7; FBA Mtb inh: inactive; BJeLR viability: inactive; GDH-TPI counter: inactive; GFP chromo cs: 1.14

What do the screens show for `O=C1NC(=O)C(=Cc2cc3c(cc2[N+](=O)[O-])OCO3)C(=O)N1`?
RecA splice inh: 38.8; FBA Mtb inh: inactive; BJeLR viability: inactive; GDH-TPI counter: inactive; PrPC surface inh: inactive; GFP chromo cs: inactive

Results for COc1ccc(C2=NN(c3nc(C)cc(C)n3)C(=O)C2)cc1 ?
RecA splice inh: 78.3; FBA Mtb inh: inactive; BJeLR viability: inactive; GDH-TPI counter: inactive; PrPC surface inh: inactive; GFP chromo cs: 6.87

What do the screens show for `O=C(Nc1cccnc1N1CCOCC1)c1cc2ccccc2oc1=O`?
RecA splice inh: inactive; FBA Mtb inh: inactive; BJeLR viability: inactive; GDH-TPI counter: inactive; PrPC surface inh: inactive

How did COC(=O)C1CN(Cc2ccc(Cl)cc2)CCS(=O)(=O)N1Cc1cn(Cc2ccc(C)cc2)nn1 (stereo not given) do in these assays?
PrPC surface inh: inactive

Results for CS(=O)(=O)c1nc([N+](=O)[O-])nn1CCCc1ccccc1 ?
RecA splice inh: 51; FBA Mtb inh: inactive; BJeLR viability: inactive; GDH-TPI counter: inactive; GFP chromo cs: 26

What do the screens show for `O=C(OCC#CCSc1nnc(-c2cccc3ccccc23)o1)c1ccncc1`?
PrPC surface inh: inactive

How did CC(C)CN1C(=O)C[C@@]2(C(=O)N(C)c3ccc(NS(=O)(=O)C4CC4)cc32)C1c1ccccc1 (stereo not given in full) do in these assays?
PrPC surface inh: inactive

Results for O=C(CCl)Nc1cc(-c2ccccc2)nn1-c1ccccc1 ?
RecA splice inh: 62; FBA Mtb inh: inactive; BJeLR viability: inactive; GDH-TPI counter: inactive; PrPC surface inh: inactive; GFP chromo cs: 40

How did O=C1C(Cl)=C(N2CCCCC2)C(=O)N1c1ccccc1 do in these assays?
RecA splice inh: 40.9; FBA Mtb inh: inactive; BJeLR viability: inactive; GDH-TPI counter: inactive; PrPC surface inh: inactive; GFP chromo cs: 8.78

What do the screens show for `O=C(Nc1ccccc1N(C(=O)c1ccco1)S(=O)(=O)c1cccs1)c1ccco1`?
RecA splice inh: inactive; FBA Mtb inh: inactive; BJeLR viability: inactive; GDH-TPI counter: inactive; PrPC surface inh: inactive; GFP chromo cs: 5.8

What do the screens show for `CCOc1cc(CCNC(=O)c2cc3sccc3n2CC)ccc1OC`?
PrPC surface inh: inactive

What do the screens show for `Cc1ccc(S(=O)(=O)/N=C2\C=C(Nc3ccc(O)cc3)C(=O)c3ccccc32)cc1`?
FBA Mtb inh: inactive; GDH-TPI counter: inactive

What do the screens show for `CC1=NN(c2nc(-c3ccccc3)cs2)C(=O)C1`?
RecA splice inh: 65.7; FBA Mtb inh: inactive; BJeLR viability: inactive; GDH-TPI counter: inactive; PrPC surface inh: inactive; GFP chromo cs: 8.54

Results for O=c1cc(-c2cccc([N+](=O)[O-])c2)[nH][nH]1 ?
RecA splice inh: 96.1; FBA Mtb inh: inactive; BJeLR viability: inactive; GDH-TPI counter: inactive; PrPC surface inh: inactive; GFP chromo cs: 11.4

Results for COc1ccc(CN2C[C@]3(C=C(C)Cn4c(=O)n(-c5ccccc5)c(=O)n43)N(C(=O)OCc3ccccc3)C2=NC(=O)c2ccccc2)c(OC)c1 ?
PrPC surface inh: inactive

What do the screens show for `C[C@@H]1CN([C@@H](C)CO)C(=O)CCCn2cc(nn2)CO[C@H]1CN(C)C(=O)Nc1ccccc1F`?
PrPC surface inh: inactive

How did O=C(Cc1ccccc1Cl)NC1(O)C(=O)c2ccccc2C1=O do in these assays?
RecA splice inh: 51.5; FBA Mtb inh: inactive; BJeLR viability: inactive; GDH-TPI counter: inactive; PrPC surface inh: inactive; GFP chromo cs: 12.3

Results for CCCCCc1cc(=O)oc2c(C(CCN3CCCC(C)C3)c3ccc4c(c3)OCO4)c(OC)cc(OC)c12 (stereo not given) ?
RecA splice inh: 34.9; FBA Mtb inh: inactive; BJeLR viability: inactive; GDH-TPI counter: inactive; PrPC surface inh: inactive; GFP chromo cs: 19.6

Results for O=C1C(Cl)=C(N2CCCCC2)C(=O)N1c1ccccc1Cl ?
RecA splice inh: 76.7; FBA Mtb inh: inactive; BJeLR viability: inactive; GDH-TPI counter: inactive; PrPC surface inh: inactive; GFP chromo cs: 6.17

What do the screens show for `Cc1ccc(C2=NN(C(=O)CCl)C(c3ccco3)C2)o1` (stereo not given)?
RecA splice inh: 63; FBA Mtb inh: inactive; BJeLR viability: 87; GDH-TPI counter: inactive; PrPC surface inh: inactive; GFP chromo cs: 40

What do the screens show for `Cc1cc(=O)c2cc(C(=O)c3ccccc3)ccc2[nH]1`?
RecA splice inh: inactive; FBA Mtb inh: inactive; BJeLR viability: inactive; GDH-TPI counter: inactive; PrPC surface inh: inactive

What do the screens show for `O=C1C(=O)N(Cc2cccnc2)C(c2ccccn2)/C1=C(/O)c1ccc(F)cc1` (stereo not given)?
RecA splice inh: inactive; FBA Mtb inh: inactive; BJeLR viability: inactive; GDH-TPI counter: inactive; PrPC surface inh: inactive

What do the screens show for `O=C(Cc1cc(=O)[nH][nH]1)N/N=C/C=C/c1ccccc1`?
RecA splice inh: 84.6; FBA Mtb inh: inactive; BJeLR viability: inactive; GDH-TPI counter: inactive; PrPC surface inh: inactive; GFP chromo cs: 18.3
